Values joined by “and” are separate entries in the source; they are usually repeats but may differ in a detail not shown here. Identical values can stand only once. The panel holds about 83,000 compounds, 20% with a hit somewhere; the sample as a whole holds those more often.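 Cell lines were cultured in 96-well plates, exposed to a single compound concentration, and assessed for percent growth 48 hours later.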 A number with no mark means an inactive call. Active and inactive are the calls of the source. Rule for the calls: active = growth percent below 10; inactive = the rest.
Legend:
Assay in all cases: NCI-60 one-dose screen, 48 h (100 = growth as untreated, 0 = no growth, -100 = all killed)
Conditions in all cases: 10 µM unless noted
HCT-15 colon = test system: HCT-15 colon
HT29 colon = test system: HT29 colon
SNB-75 CNS = test system: SNB-75 CNS
SNB-19 CNS = test system: SNB-19 CNS
U251 CNS = test system: U251 CNS
PC-3 prostate = test system: PC-3 prostate
SK-MEL-5 melanoma = test system: SK-MEL-5 melanoma
UACC-62 melanoma = test system: UACC-62 melanoma
LOX IMVI melanoma = test system: LOX IMVI melanoma
SK-MEL-28 melanoma = test system: SK-MEL-28 melanoma

Row | SMILES | growth (HCT-15 colon) | growth (HT29 colon) | growth (SNB-75 CNS) | growth (SNB-19 CNS) | growth (U251 CNS) | growth (PC-3 prostate) | growth (SK-MEL-5 melanoma) | growth (UACC-62 melanoma) | growth (LOX IMVI melanoma) | growth (SK-MEL-28 melanoma)
1 | CCCN1C(=O)NC(=O)C(CC)(N2C(=O)c3c(F)c(F)c(F)c(F)c3C2=O)C1=O (stereo not given) | -51.8% (active) | -66.6% (active) | -52.1% (active) | -94.9% (active) | -48% (active) | -59.2% (active) | -91.7% (active) | -68.6% (active) | -55.9% (active) | -93.7% (active)
2 | CN(C)c1ccc(N)cc1 | 106% and 83.6% | 102% and 37.4% | 83.4% and 62.8% | 99.5% and 47.8% | 98.2% and 17.5% | 81.3% and 50.8% | 96.4% and 44.5% | 89% and 43.3% | 94.2% and 27.2% | 115% and 73.2%
3 | CC[C@H](C)[C@H](NC(=O)[C@H]1CCCCN1C)C(=O)N(C)[C@H](C[C@@H](OC(C)=O)c1nc(C(=O)N[C@@H](Cc2ccccc2)C[C@H](C)C(=O)O)cs1)C(C)C | 9.59% (active) | -18.7% (active) | 31.4% | 36.7% | 15% | 26.1% | -71.7% (active) | 52.8% | 9.84% (active) | 50.6%
4 | O=C(O)C1C(C(=O)O)C2(Cl)C(Cl)=C(Cl)C1(Cl)C2(Cl)Cl (stereo not given) | 105% and 106% | 103% | 82.3% and 93.7% | 124% and 100% | 97.7% and 103% | 91.7% and 101% | 104% and 116% | 104% and 102% | 107% and 98.1% | 108%
5 | CCOC(=O)c1cncn1C(C)c1ccccc1 (stereo not given) | 106% | 95.1% | 94.3% | 106% | 100% | 97.9% | 102% | 100% | 101% | 114%
6 | CC(C)COC(=O)Cc1ccccc1 | 109% | 101% | 99.9% | 109% | 101% | 97.6% | 98.7% | 107% | 101% | 112%
7 | N#CC(N)c1ccccc1 (stereo not given) | 104% | 111% | 97.4% | 105% | 105% | 104% | 101% | 99.5% | 101% | 113%
8 | Cc1cc(Br)c([N+](=O)[O-])cc1[N+](=O)[O-] | 76.1% | 103% | 108% | 103% | 103% | 91.4% | 100% | 102% | 19.7% | 116%
9 | CNC(=O)CCl | 101% | 102% | 96% | 104% | 94.7% | 94.6% | 96.4% | 96.1% | 100% | 107%
10 | C#Cc1cccc(Nc2nc(Cl)nc3cc(NC(=O)CF)ccc23)c1 | 35.4% | 16.1% | 61.2% | 89% | 79.3% | 57.8% | 37.3% | 72.9% | 65.2% | 73.2%
11 | C[C@@H]1C/C=C\C(=O)O[C@H](/C=C/C#C/C=C/C(C)(C)[C@@H](O)c2cccc(O)c2Br)[C@@H](C)/C=C/[C@H](C)C[C@H](OC(N)=O)C1 | 2.46% (active) | 5.59% (active) | 32.7% | 53.6% | 24.5% | 33.5% | -61.5% (active) | -41.8% (active) | -2.94% (active) | 35.5%
12 | OCCNC1CCCCC1 | 98.7% | 109% | 96.3% | 105% | 106% | 103% | 103% | 97.2% | 104% | 104%
13 | C[C@]12CCc3sc(Nc4ccc(OC(F)(F)F)cc4)nc3C1=CC[C@@H]1[C@@H]2CC[C@]2(C)C(=O)CC[C@@H]12 | 38.3% | 13% | 68.6% | 56.5% | 34.1% | 38.6% | 95.9% | 63.4% | 34.8% | 65.3%
14 | CC1=CC(=Nc2ccc(N(CCCl)CCCl)cc2)C=C(C)C1=O | 8.95% (active) | 11.1% | 25.3% | 37.9% | 17.9% | 41.6% | 22.8% | 6.59% (active) | 16.9% | 26.3%
15 | CN1C2CCC1[C@@H](COC(=O)c1ccccc1)[C@@H](O)C2 (stereo not given in full) | 111% | 91.3% | 83.5% | 102% | 103% | 99.7% | 112% | 96% | 103% | 128%
16 | O=c1[nH]c(=O)[nH]c(=O)[nH]1 | 160% | 115% | 103% | 98.1% | 132% | 148% | 107% | 113% | 129% | 135%
17 | COc1ccn(C)c(=O)c1C#N | 101% | 78.8% | 114% | 109% | 92% | 94.7% | 98% | 95.9% | 97% | 106%
18 | Oc1ccccc1C=NCCN=Cc1ccccc1O | 104% | 108% | 97.6% | 98% | 91.6% | 95.1% | 99.5% | 98.8% | 95.6% | 103%
19 | OCCN=Cc1c[nH]c2ccccc12 | 105% | 102% | 75% | 101% | 103% | 90.5% | 103% | 90.9% | 95.2% | 111%
20 | Cc1nc2ccccc2c(=O)n1-c1ccccc1F | 103% | 103% | 82.1% | 104% | 88.1% | 86.6% | 100% | 105% | 103% | 111%
21 | COc1cc(/C=C\[N+](=O)[O-])ccc1OCc1ccccc1 | -11.7% (active) | 4.62% (active) | 79.2% | 36.5% | 5.01% (active) | 23% | 65.2% | 30.5% | -83.3% (active) | 18.5%
22 | CCOP(=O)(OCC)C(=O)N(CC)CC | 98.4% | 114% | 102% | 103% | 95% | 96.5% | 94.4% | 107% | 104% | 115%
23 | O=C(CBr)OCCOC(=O)CBr | 72.4% | 92.5% | 91.2% | 104% | 87.4% | 84.1% | 99.3% | 81.4% | 37.1% | 79.5%
24 | O=C(O)CNCP(=O)(O)O | 123% | 98.6% | 96.5% | 123% | 98.3% | 106% | 111% | 105% | 95.7% | 120%
25 | COC(=O)C1=CO[C@@H](C)[C@@H]2CN3CCc4c([nH]c5cc(OC)ccc45)[C@@H]3C[C@H]12 | 97.6% | 103% | 76.9% | 95.2% | 103% | 93.9% | 98.2% | 78.3% | 94.6% | 114%
26 | CNC(=O)Oc1ccc(Cl)cc1SSc1cc(Cl)ccc1OC(=O)NC | 72.7% | 106% | 86.8% | 86.8% | 52.7% | 73% | 43.4% | 49.7% | 85.8% | 82%

— PubChem BioAssay (NCI)
